These results are taken from PubChem BioAssay AID588354 (The Scripps Research Institute Molecular Screening Center, 2011).

About 430 (0.12%) of roughly 360,000 compounds were called active.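 The calls were made as follows: active = inhibition above the campaign mean plus 3 SD, with each screening campaign given its own cutoff (cut at about 60% in these data); inactive = the rest.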 This excerpt belongs to a sample that is enriched for actives.

Sequence of Nuclear receptor coactivator 1 (Homo sapiens) (Q15788 whole entry, looked up, the tested form may be a part): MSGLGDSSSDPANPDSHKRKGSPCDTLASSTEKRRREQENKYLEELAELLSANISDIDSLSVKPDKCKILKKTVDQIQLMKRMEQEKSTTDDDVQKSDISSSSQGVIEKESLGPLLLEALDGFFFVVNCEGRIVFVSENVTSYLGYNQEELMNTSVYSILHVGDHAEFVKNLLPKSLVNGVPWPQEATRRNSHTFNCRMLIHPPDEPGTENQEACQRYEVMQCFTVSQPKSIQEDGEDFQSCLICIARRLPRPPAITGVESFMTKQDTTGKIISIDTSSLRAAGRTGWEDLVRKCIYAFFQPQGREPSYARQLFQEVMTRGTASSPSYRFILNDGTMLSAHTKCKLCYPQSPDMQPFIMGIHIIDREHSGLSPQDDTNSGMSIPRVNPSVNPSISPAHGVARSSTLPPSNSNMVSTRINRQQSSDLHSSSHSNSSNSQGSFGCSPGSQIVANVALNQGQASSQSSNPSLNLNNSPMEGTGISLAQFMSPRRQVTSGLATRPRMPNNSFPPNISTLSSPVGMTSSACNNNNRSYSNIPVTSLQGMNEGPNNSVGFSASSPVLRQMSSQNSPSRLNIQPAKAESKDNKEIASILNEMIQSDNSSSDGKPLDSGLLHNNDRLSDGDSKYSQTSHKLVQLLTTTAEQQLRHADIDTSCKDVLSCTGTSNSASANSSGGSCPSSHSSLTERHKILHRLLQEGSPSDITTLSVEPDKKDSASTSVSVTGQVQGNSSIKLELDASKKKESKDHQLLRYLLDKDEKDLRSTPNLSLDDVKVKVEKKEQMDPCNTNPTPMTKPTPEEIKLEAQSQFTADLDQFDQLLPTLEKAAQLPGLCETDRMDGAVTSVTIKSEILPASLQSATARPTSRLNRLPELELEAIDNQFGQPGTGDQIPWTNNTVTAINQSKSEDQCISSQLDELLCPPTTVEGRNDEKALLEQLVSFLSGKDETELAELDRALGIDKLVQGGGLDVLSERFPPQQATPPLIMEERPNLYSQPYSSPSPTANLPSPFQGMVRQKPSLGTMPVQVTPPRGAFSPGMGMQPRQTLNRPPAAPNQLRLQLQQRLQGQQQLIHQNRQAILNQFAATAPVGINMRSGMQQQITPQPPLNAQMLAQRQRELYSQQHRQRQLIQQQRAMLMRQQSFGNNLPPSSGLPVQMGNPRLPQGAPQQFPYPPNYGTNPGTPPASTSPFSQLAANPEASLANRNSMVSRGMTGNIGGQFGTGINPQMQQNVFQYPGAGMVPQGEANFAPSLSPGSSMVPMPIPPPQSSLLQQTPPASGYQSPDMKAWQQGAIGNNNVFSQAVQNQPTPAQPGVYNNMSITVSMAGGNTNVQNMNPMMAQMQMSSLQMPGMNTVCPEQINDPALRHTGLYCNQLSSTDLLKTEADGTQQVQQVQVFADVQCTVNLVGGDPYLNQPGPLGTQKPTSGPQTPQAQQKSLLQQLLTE

The assay concerns the target Nuclear receptor coactivator 1 (Homo sapiens) (UniProt Q15788). The experiment in a line: SRC1 coactivator transcriptional activity inhibitors, primary screen, cell-based, luminescence (AID 588354).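 Also: 0% = DMSO treated cells and 100% = gossypol at 36 µM.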 To be noted: HEK293 GAL4-SRC1 luciferase reporter, at 3.6 µM, hits give high values.
As for `CCC(C)(O)C(=O)OC1C(=O)OC2CC3C(C)=CC(=O)C(O)C3(C)C3C4(O)OCC23C1C(C)C4O` (stereo not given), the inhibition is 95.5% (active).
With `COC(=O)C1=C(c2ccc(Cl)c(C(F)(F)F)c2)C[C@@H]2CC[C@H]1N2C(=O)NC(C)C`, the inhibition is 1.75% (inactive).
On to `Cc1cccc(-n2c(C)nc3cc(C(=O)N4CCC5(CC4)OCCO5)ccc32)c1`, for which the inhibition was 7.63% (inactive).
For the molecule `CC(=O)OC1C2(CC3N4C(=O)C5(CO)SSC4(CC31O)C(=O)N5C)OC(C)C(C)(C)C2=O` (stereo not given), the inhibition is 23.6% (inactive).
With `CNC(=O)N(C)c1nnc(C(C)(C)C)s1`, the inhibition was -3.52% (inactive).
Regarding `Cc1ccccc1NC(=O)COC(=O)c1cc(C)n(C2CC2)c1C`, the inhibition is -22.1% (inactive).
The value for `CCOc1ccc(-c2cc(C)[n+](CCN(CC)CC)c(-c3ccc(OCC)cc3)c2)cc1` was 62% (active).
Consider `CCOC(=O)CC(SP1(=S)OCC2(CCCCO2)C(C2CCCCO2)O1)C(=O)OCC` (stereo not given), for which the inhibition was -3.46% (inactive).
For the molecule `Cn1cc(C(=O)OCC(=O)N2CCCC2)c2ccccc21`, the inhibition is -5.08% (inactive).
Take `COC1C(O)C(C)OC(OC2CCC3(C=O)C(CCC4C3CCC3(C)C(C5=CC(=O)OC5)CCC43O)C2)C1O` (stereo not given): the inhibition was 90.4% (active).
With `CCC1(C)CC(CCNCc2ccc(N(C)C)cc2)(c2ccc(F)cc2)CCO1` (stereo not given), the inhibition was -23.1% (inactive).
As for `N[C@@H](Cc1c[nH]c2ccccc12)c1nnc(SCc2c(F)cccc2Cl)o1`, the inhibition was -58.9% (inactive).
As for `O=C(COc1ccc2ccccc2c1)N1CCN(Cc2ccncc2)CC1`, the inhibition was -6.36% (inactive).
The value for `C[C@]12CC[C@H](O)C[C@H]1CC[C@@H]1C2CC[C@]2(C)[C@@H](C3=CC(=O)OC3)[C@@H](O)C[C@]12O` (stereo not given in full) was 53.1% (inactive).
`CC1CCC(N(C)C2CCN(C)CC2)CC1` (stereo not given): the inhibition is 9.39% (inactive).
